Data reported in PubChem BioAssay AID1159580 (chemical genetic matrix, 2015).
The campaign covered roughly 5,500 compounds. About 2,000 (36%) were called active. About 18% were inconclusive and are not listed. Rule as the data show it: active = normalized growth mostly below about 0.91 (no sharp cut-off); inconclusive = no clear call, values can overlap the other calls; inactive = mostly above about 0.92. Some of the results follow.

Assay: chemical genetic growth profiling, strain panel (AID 1159580);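 also: tested at 20 µM; growth read once vehicle control cultures reached saturation at 30 °C; 1 = growth at the plate median or of vehicle wells; lower values mean less growth of the strain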
Details: S. cerevisiae deletion strains, growth OD
[1] = locus YDL101C, strain DUN1, stronger effect = lower value
[2] = locus YHR030C, strain SLT2, stronger effect = lower value

Measured: normalized growth

Cc1onc(-c2c(Cl)cccc2Cl)c1C(=O)OCC(F)(F)F
inactive: locus YAL013W, strain DEP1, stronger effect = lower value 1.01 | locus YBR229C, strain ROT2, stronger effect = lower value 1.01 | locus YCL061C, strain MRC1, stronger effect = lower value 1.02 | [1] 0.984 | locus YDR150W, strain NUM1, stronger effect = lower value 0.982 | locus YEL061C, strain CIN8, stronger effect = lower value 1 | locus YGR078C, strain PAC10, stronger effect = lower value 0.99 | [2] 1.05 | locus YHR087W, strain rtc3, stronger effect = lower value 0.986 | locus YJR043C, strain POL32, stronger effect = lower value 0.99 | locus YJR075W, strain HOC1, stronger effect = lower value 1 | locus YKL190W, strain CNB1, stronger effect = lower value 1 | locus YLR039C, strain RIC1, stronger effect = lower value 0.955 | locus YLR058C, strain SHM2 (second series), stronger effect = lower value 1.01 | locus YLR085C, strain ARP6, stronger effect = lower value 0.971 | locus YLR262C, strain YPT6, stronger effect = lower value 0.942 | locus YML094W, strain GIM5, stronger effect = lower value 1.01 | locus YMR219W, strain ESC1, stronger effect = lower value 0.997 | locus YMR263W, strain SAP30, stronger effect = lower value 1 | locus YNL153C, strain GIM3, stronger effect = lower value 1.02 | locus YNL298W, strain CLA4 (second series), stronger effect = lower value 1.02 | locus YNL322C, strain KRE1, stronger effect = lower value 1 | locus YNR030W, strain Alg12, stronger effect = lower value 0.985 | locus YPL055C, strain LGE1, stronger effect = lower value 1.01 | locus YPL241C, strain CIN2, stronger effect = lower value 1.04 | locus YPR135W, strain CTF4, stronger effect = lower value 0.989

CCCCCCCCCCCC(=O)NOC(=O)c1c(-c2c(Cl)cccc2Cl)noc1C
inactive: locus YAR019C, strain CDC15, stronger effect = lower value 0.984 | locus YBL105C, strain PKC1, stronger effect = lower value 0.986 | locus YBR135W, strain CKS1, stronger effect = lower value 0.984 | locus YBR136W, strain MEC1, stronger effect = lower value 0.985 | locus YBR160W, strain CDC28, stronger effect = lower value 0.998 | locus YDL017W, strain CDC7, stronger effect = lower value 0.986 | locus YDL028C, strain MPS1, stronger effect = lower value 0.988 | [1] 0.999 | locus YDL108W, strain KIN28, stronger effect = lower value 0.982 | locus YDL132W, strain cdc53, stronger effect = lower value 0.986 | locus YDL214C, strain PRR2, stronger effect = lower value 0.948 | locus YDR052C, strain DBF4, stronger effect = lower value 0.997 | locus YDR054C, strain cdc34, stronger effect = lower value 0.988 | locus YDR226W, strain ADK1, stronger effect = lower value 0.981 | locus YDR477W, strain SNF1, stronger effect = lower value 0.818 | locus YER123W, strain YCK3, stronger effect = lower value 0.656 | locus YER133W, strain GLC7, stronger effect = lower value 0.779 | locus YFL009W, strain cdc4, stronger effect = lower value 0.99 | locus YFL029C, strain CAK1, stronger effect = lower value 0.989 | locus YFR003C, strain YPI1, stronger effect = lower value 0.984 | locus YFR019W, strain FAB1, stronger effect = lower value 0.874 | locus YFR028C, strain CDC14, stronger effect = lower value 0.996 | locus YGR040W, strain KSS1, stronger effect = lower value 0.838 | locus YGR052W, strain FMP48, stronger effect = lower value 0.641 | locus YGR092W, strain DBF2, stronger effect = lower value 0.586 | locus YHR082C, strain KSP1, stronger effect = lower value 0.9 | locus YHR205W, strain SCH9, stronger effect = lower value 0.586 | locus YIL147C, strain SLN1, stronger effect = lower value 0.984 | locus YJL128C, strain PBS2, stronger effect = lower value 1 | locus YJL157C, strain FAR1, stronger effect = lower value 0.909 | locus YJR016C, strain ILV3, stronger effect = lower value 0.984 | locus YJR066W, strain TOR1, stronger effect = lower value 0.583 | locus YKL048C, strain ELM1, stronger effect = lower value 0.995 | locus YKL067W, strain YNK1, stronger effect = lower value 0.944 | locus YKL101W, strain HSL1, stronger effect = lower value 0.961 | locus YKL193C, strain SDS22, stronger effect = lower value 0.979 | locus YLR133W, strain CKI1, stronger effect = lower value 0.905 | locus YML070W, strain DAK1, stronger effect = lower value 0.692 | locus YMR001C, strain CDC5, stronger effect = lower value 0.982 | locus YMR205C, strain PFK2 (second series), stronger effect = lower value 0.935 | locus YMR277W, strain FCP1, stronger effect = lower value 0.977 | locus YNL006W, strain LST8, stronger effect = lower value 0.992 | locus YNL020C, strain ARK1, stronger effect = lower value 0.915 | locus YNL161W, strain CBK1, stronger effect = lower value 0.992 | locus YNL207W, strain RIO2, stronger effect = lower value 0.966 | locus YNL222W, strain SSU72, stronger effect = lower value 0.988 | locus YNL307C, strain MCK1 (second series), stronger effect = lower value 0.69 | locus YOL078W, strain AVO1, stronger effect = lower value 0.98 | locus YOL136C, strain PFK27, stronger effect = lower value 0.867 | locus YOR061W, strain CKA2, stronger effect = lower value 0.886 | locus YOR231W, strain MKK1, stronger effect = lower value 0.689 | locus YOR329C, strain SCD5, stronger effect = lower value 0.991 | locus YPL031C, strain PHO85, stronger effect = lower value 0.795 | locus YPL209C, strain IPL1, stronger effect = lower value 0.991 | locus YPR025C, strain CCL1, stronger effect = lower value 0.993 | locus YPR106W, strain ISR1, stronger effect = lower value 1 | locus YPR111W, strain DBF20, stronger effect = lower value 1.01 | strain NNK1, stronger effect = lower value 0.996 | strain TSCII, stronger effect = lower value 0.991
active: [2] 0.139 | locus YHR079C, strain IRE1, stronger effect = lower value 0.139 | locus YJL095W, strain BCK1, stronger effect = lower value 0.117 | locus YJR066W, strain TOR1 (second series), stronger effect = lower value 0.451 | locus YKL203C, strain TOR2, stronger effect = lower value 0.66 | locus YLR113W, strain HOG1, stronger effect = lower value 0.415 | locus YLR403W, strain SFP1, stronger effect = lower value 0.553 | locus YNL183C, strain NPR1, stronger effect = lower value 0.571 | locus YOR119C, strain RIO1, stronger effect = lower value 0.578 | locus YPL153C, strain RAD53, stronger effect = lower value 0.533 | locus YPL204W, strain HRR25, stronger effect = lower value 0.63 | locus YPL256C, strain CLN2, stronger effect = lower value 0.697
